# Reference: PubChem BioAssay (NCI)
# Where “and” joins values, the source holds several entries; their conditions need not be identical. Equal values may be shown once. Compounds without any hit were thinned out: in the full panel of roughly 79,000, 15% have a hit. More than one record can exist for a structure, and the calls need not agree. Calls of active or inactive are those of the source. Rule as the data show it: active = growth inhibition above about 70%; inactive = the rest.
# How the values were obtained:
# [1] = NCI Yeast Anticancer Drug Screen. Data for the rad50 strain (AID 155);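 also: 0% = growth of vehicle-only cultures of the same strain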; details: S. cerevisiae rad50 strain growth inhibition, stronger effect = higher value
# Procedure, shortened: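 A DNA repair-deficient yeast mutant serves as the test organism; compound-induced growth inhibition is calculated against vehicle-treated cells.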
# [2] = NCI Yeast Anticancer Drug Screen. Data for the mec2-1 strain (AID 157); details: S. cerevisiae mec2-1 strain, stronger effect = higher value
# Procedure, shortened: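 Readout is yeast growth inhibition, normalised to vehicle-treated controls, in the mec2-1 strain exposed to compound.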
# [3] = NCI Yeast Anticancer Drug Screen. Data for the sgs1 mgt1 strain (AID 161);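 also: 0% = growth of cultures given vehicle only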; details: S. cerevisiae sgs1 mgt1 strain, stronger effect = higher value
# Procedure, shortened: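 Growth of a repair-deficient yeast mutant was monitored after compound treatment and expressed as inhibition relative to vehicle-treated cultures.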
# [4] = NCI Yeast Anticancer Drug Screen. Data for the cln2 rad14 strain (AID 165);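 also: 0% = growth equal to vehicle treated cultures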; details: S. cerevisiae cln2 rad14 strain, stronger effect = higher value
# Procedure, shortened: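 Relative to vehicle controls, growth inhibition of compound-treated cln2 rad14 yeast was recorded.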
# [5] = NCI Yeast Anticancer Drug Screen. Data for the bub3 strain (AID 167); details: S. cerevisiae bub3 mutant strain, stronger effect = higher value
# Procedure, shortened: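 Inhibition values come from growth of compound-treated mutant yeast normalised to vehicle-treated controls.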
# [6] = NCI Yeast Anticancer Drug Screen. Data for the mlh1 rad18 strain (AID 175); details: S. cerevisiae mlh1 rad18 strain growth inhibition, stronger effect = higher value
# Procedure, shortened: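 Test agents were incubated with a yeast strain of defined genotype (DNA damage repair defect). Inhibition of growth was derived by comparison with vehicle-exposed cultures.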
# [7] = at 5.0 µM (retest, dose inferred, filed as 0.5)
# [8] = at 50.0 µM (retest, dose inferred, filed as 5.0)
Structure (SMILES),"growth inhibition [1, 7]","growth inhibition [1, 8]",growth inhibition ([1]; at 50.0 µM),"growth inhibition [2, 7]","growth inhibition [2, 8]",growth inhibition ([2]; at 50.0 µM),"growth inhibition [3, 7]","growth inhibition [3, 8]",growth inhibition ([3]; at 50.0 µM),"growth inhibition [4, 7]","growth inhibition [4, 8]",growth inhibition ([4]; at 50.0 µM),"growth inhibition [5, 7]","growth inhibition [5, 8]",growth inhibition ([5]; at 50.0 µM),"growth inhibition [6, 7]","growth inhibition [6, 8]",growth inhibition ([6]; at 50.0 µM)
CCOc1ccc(N/N=C(\CCC(=O)O)C(=O)O)cc1,-6% (inactive),92% (active),96% (active),-9% (inactive),77% (active),81% (active),-3% (inactive),84% (active),50.2% (inactive),-64% (inactive),94% (active),94.1% (active),-15% (inactive),-45% (inactive),86.7% (active),-5% (inactive),96% (active),95.2% (active)
O=[N+]([O-])c1ccc(SSc2ccc([N+](=O)[O-])cc2)cc1,35% (inactive) and 88% (active),98% (active),98.2% (active) and 65.7% (inactive),70% (active) and 99% (active),99% (active),98.9% (active) and 38.1% (inactive),91% (active) and 87% (active),99% (active) and 98% (active),99% (active) and 68.8% (inactive),27% (inactive) and 65% (inactive),97% (active),93.7% (active) and -34.6% (inactive),58% (inactive) and 98% (active),99% (active),98.5% (active) and 49.2% (inactive),70% (active) and 87% (active),98% (active),98.3% (active) and 69.6% (inactive)
CC(C)(C)OC(=O)NCCc1cccc2c1oc1c(CCC(=O)O)cccc12,-14% (inactive),76% (active),89.6% (active),-1% (inactive),95% (active),78.4% (active),3% (inactive),53% (inactive),68.7% (inactive),-16% (inactive),99% (active),87% (active),-20% (inactive),88% (active),79.6% (active),-7% (inactive),96% (active),83.5% (active)
Nc1ncnc2c1ncn2C1SC(CO)C(O)C1O (stereo not drawn),0% (inactive),8% (inactive),4.35% (inactive) and 13.3% (inactive) and 42.6% (inactive),-6% (inactive),5% (inactive),32.3% (inactive) and 4.55% (inactive) and -7.25% (inactive),0% (inactive),7% (inactive),3.2% (inactive) and 3.55% (inactive) and 36.1% (inactive),-4% (inactive),-4% (inactive),11.2% (inactive) and 44.8% (inactive) and 2.35% (inactive),-3% (inactive),-7% (inactive),-21.4% (inactive) and -3.85% (inactive) and -4.3% (inactive),13% (inactive),25% (inactive),14.7% (inactive) and 4.75% (inactive) and -3.25% (inactive)
COC(=O)c1ccc(O)c(OC)c1,-1% (inactive),-5% (inactive),-25.2% (inactive),1% (inactive),-3% (inactive),-2.35% (inactive),0% (inactive),-1% (inactive),-8.9% (inactive),-2% (inactive),2% (inactive),28.1% (inactive),12% (inactive),27% (inactive),12.8% (inactive),-4% (inactive),-3% (inactive),9.5% (inactive)
COC(=O)C1=COC(C)C2C[n+]3ccc4c([nH]c5ccccc54)c3CC12 (stereo not drawn),23% (inactive),25% (inactive),-11.6% (inactive) and 6.35% (inactive),22% (inactive),25% (inactive),-34% (inactive) and 31.9% (inactive),17% (inactive),38% (inactive),-11.2% (inactive) and 17.6% (inactive),21% (inactive),30% (inactive),-8.3% (inactive) and -15.8% (inactive),22% (inactive),35% (inactive),-31.1% (inactive) and 38.2% (inactive),23% (inactive),39% (inactive),-18.1% (inactive) and 43.3% (inactive)
O=C(O)C1(Cc2ccccc2)Cc2cc3c(cc2C1)CCC3,5% (inactive),5% (inactive),90% (active),-4% (inactive),-4% (inactive),92% (active),0% (inactive),0% (inactive),87.2% (active),2% (inactive),2% (inactive),89% (active),-17% (inactive),-17% (inactive),89.7% (active),8% (inactive),8% (inactive),84.8% (active)
COc1cccc(NC(=S)N2CCCCC2)c1,-158% (inactive),-160% (inactive),38.4% (inactive),-51% (inactive),-58% (inactive),-0.45% (inactive),-69% (inactive),-61% (inactive),-8.25% (inactive),-69% (inactive),-102% (inactive),-82.4% (inactive),-60% (inactive),-58% (inactive),14.7% (inactive),-132% (inactive),-151% (inactive),20.9% (inactive)
CCOC(=O)C1=C(C(=O)c2ccc(OC)cc2)C(c2c(Cl)cccc2Cl)C(C(=O)c2ccc(OC)cc2)=C(C(=O)OCC)N1,8% (inactive),19% (inactive),53.9% (inactive),6% (inactive),35% (inactive),71% (active),19% (inactive),-5% (inactive),70.3% (active),-19% (inactive),18% (inactive),88.2% (active),14% (inactive),7% (inactive),88.7% (active),6% (inactive),0% (inactive),81.8% (active)
Nc1nc(N)c2nc3c4ccccc4c4ccccc4c3nc2n1,2% (inactive),35% (inactive),56.5% (inactive),1% (inactive),30% (inactive),38.5% (inactive),0% (inactive),32% (inactive),21.7% (inactive),1% (inactive),3% (inactive),68.8% (inactive),7% (inactive),38% (inactive),74.5% (active),5% (inactive),44% (inactive),69.5% (inactive)
CCn1c2ccccc2c2ccc(N=Cc3ccc(N(C)C)cc3)cc21,1% (inactive),78% (active),61.6% (inactive),-1% (inactive),17% (inactive),41.5% (inactive),2% (inactive),40% (inactive),61% (inactive),0% (inactive),45% (inactive),27.4% (inactive),-3% (inactive),25% (inactive),70.7% (active),5% (inactive),37% (inactive),47.5% (inactive)
O=Cc1cc(Br)ccc1O,21% (inactive) and 9% (inactive),97% (active) and 85% (active),88.7% (active) and 95.2% (active),7% (inactive) and 4% (inactive),73% (active) and 77% (active),92.5% (active) and 98% (active),10% (inactive) and 4% (inactive),73% (active) and 68% (inactive),95.9% (active) and 96.3% (active),8% (inactive) and -3% (inactive),61% (inactive) and 30% (inactive),48.2% (inactive) and 69% (inactive),6% (inactive) and -4% (inactive),97% (active) and 88% (active),91.7% (active) and 97.5% (active),17% (inactive) and 11% (inactive),94% (active) and 93% (active),97% (active) and 99% (active)
CC(=O)OC(c1ccccc1)c1ccc(Cl)cc1 (stereo not drawn),3% (inactive),0% (inactive),-11% (inactive),7% (inactive),6% (inactive),42.2% (inactive),4% (inactive),8% (inactive),-0.4% (inactive),4% (inactive),-14% (inactive),-1.9% (inactive),6% (inactive),8% (inactive),-5.65% (inactive),1% (inactive),-1% (inactive),2.9% (inactive)
CSc1ccc(N2C(=O)CSC2=S)cc1Cl,27% (inactive),74% (active),97.5% (active),27% (inactive),40% (inactive),94.3% (active),16% (inactive),79% (active),95.2% (active),-1% (inactive),-4% (inactive),29.1% (inactive),37% (inactive),82% (active),92.4% (active),31% (inactive),94% (active),97% (active)
Cn1c(N)nc(=O)c2[nH]cnc21,-1% (inactive),-1% (inactive),-4.3% (inactive),-1% (inactive),-2% (inactive),11.8% (inactive),-3% (inactive),-4% (inactive),6.9% (inactive),2% (inactive),-3% (inactive),86.8% (active),1% (inactive),-3% (inactive),-9.25% (inactive),-3% (inactive),0% (inactive),-17.2% (inactive)
CC12CCC3c4ccc(O)cc4CCC3C1CCC2S (stereo not drawn),-4% (inactive),96% (active),-7.35% (inactive) and 96.5% (active),-31% (inactive),97% (active),-1.65% (inactive) and 49.3% (inactive),-19% (inactive),97% (active),-2.95% (inactive) and 52.2% (inactive),-3% (inactive),96% (active),-5.3% (inactive) and 94.8% (active),-9% (inactive),97% (active),0.75% (inactive) and 98.1% (active),-26% (inactive),95% (active),-2.3% (inactive) and 96.3% (active)
